Measured values from PubChem BioAssay (NCATS).
Records with an inconclusive call do not appear. Calls of active or inactive are those of the source. Calls come from the whole dose curve; as a rule, active = well fitted inhibition curve with a large enough effect; inconclusive = small, poorly fitted or top-dose-only effect; inactive = flat fitted curve, though single readings scatter.

What was measured:
Assay in all cases: qHTS profiling for inhibitors of Plasmodium falciparum proliferation (AID 504749); note: nearly all actives have a fitted effect of over 60% in size
Conditions in all cases: P. falciparum in erythrocytes, SYBR Green DNA, 72 h; series mostly up to 28.7 µM
DIV14 = tested on: DIV14
Outline: (§1)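 Parasite proliferation within erythrocytes, 72 h exposure. Endpoint: SYBR Green I fluorescence after overnight lysis at room temperature. Controls: 0.29 uM artemisinin, DMSO.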

DIV17 = tested on: DIV17
Outline: as §1

DIV30 = tested on: DIV30
Outline: as §1

Dd2 = tested on: Dd2
Outline: as §1

ECU = tested on: ECU
Outline: as §1

FAB9 = tested on: FAB9
Outline: as §1

GB4 = tested on: GB4
Outline: as §1

HB3 = tested on: HB3
Outline: as §1

ICS = tested on: ICS
Outline: as §1

JCK = tested on: JCK
Outline: as §1

N140 = tested on: N140
Outline: as §1

P93_24 = tested on: P93_24
Outline: as §1

P94_40 = tested on: P94_40
Outline: as §1

PAD = tested on: PAD
Outline: as §1

PC15 = tested on: PC15
Outline: as §1

PC26 = tested on: PC26
Outline: as §1

PC49 = tested on: PC49
Outline: as §1

SC27B = tested on: SC27B
Outline: as §1

TAB109 = tested on: TAB109
Outline: as §1

TAB113 = tested on: TAB113
Outline: as §1

Measured: Potency
Potency is the fitted concentration of half-maximal effect.

CCCC1CCCCN1 (configuration not stated)
inactive: DIV14 | DIV17 | DIV30 | Dd2 | ECU | FAB9 | GB4 | HB3 | ICS | JCK | N140 | P93_24 | P94_40 | PAD | PC15 | PC26 | PC49 | SC27B | TAB109 | TAB113

CC(=O)[C@H]1CC[C@H]2[C@@H]3CC[C@H]4C[C@](C)(O)CC[C@]4(C)[C@H]3CC[C@]12C
inactive: DIV14 | DIV17 | DIV30 | Dd2 | ECU | FAB9 | GB4 | HB3 | ICS | JCK | N140 | P93_24 | P94_40 | PAD | PC15 | PC26 | PC49 | SC27B | TAB109 | TAB113

FC(F)(F)c1cccc(C2=CCN(CCc3ccc4ccccc4c3)CC2)c1
inactive: DIV14 | DIV17 | DIV30 | Dd2 | ECU | FAB9 | GB4 | HB3 | ICS | JCK | N140 | P93_24 | P94_40 | PAD | PC15 | PC26 | PC49 | SC27B | TAB113

NN=C(N)N
inactive: DIV14 | DIV17 | DIV30 | Dd2 | ECU | FAB9 | GB4 | HB3 | ICS | JCK | N140 | P93_24 | P94_40 | PAD | PC15 | PC26 | PC49 | SC27B | TAB109 | TAB113

CC[N+](CC)(CC)CC
inactive: DIV14 | DIV17 | DIV30 | Dd2 | ECU | FAB9 | GB4 | HB3 | ICS | JCK | N140 | P93_24 | P94_40 | PAD | PC15 | PC49 | SC27B | TAB109 | TAB113

Clc1ccc(COC(Cn2ccnc2)c2ccc(Cl)cc2Cl)cc1 (configuration not stated)
active: DIV14 1.9 µM | DIV17 1.51 µM | DIV30 1.69 µM | Dd2 2.82 µM | ECU 0.794 µM | FAB9 11.2 µM | GB4 1.69 µM | HB3 3.98 µM | ICS 0.631 µM | JCK 8.91 µM | N140 1.58 µM | P93_24 1.12 µM | P94_40 2 µM | PAD 2.51 µM | PC15 2.82 µM | PC26 1.9 µM | PC49 8.91 µM | SC27B 2.51 µM | TAB109 2.51 µM | TAB113 2.82 µM

CCCC(C)(COC(N)=O)COC(=O)NC(C)C (configuration not stated)
inactive: DIV14 | DIV17 | DIV30 | Dd2 | ECU | FAB9 | GB4 | HB3 | ICS | JCK | N140 | P93_24 | P94_40 | PAD | PC15 | PC26 | PC49 | SC27B | TAB109 | TAB113

OCCOc1ccccc1
inactive: DIV14 | DIV17 | DIV30 | Dd2 | ECU | FAB9 | GB4 | HB3 | ICS | JCK | N140 | P93_24 | P94_40 | PAD | PC15 | PC26 | PC49 | SC27B | TAB109 | TAB113

CN(C)CCc1ccc(O)cc1
inactive: DIV14 | DIV17 | DIV30 | Dd2 | ECU | FAB9 | GB4 | HB3 | ICS | JCK | N140 | P93_24 | P94_40 | PAD | PC15 | PC26 | PC49 | SC27B | TAB109 | TAB113

CC[N+]1(C)CCCC(OC(=O)C(O)(c2ccccc2)c2ccccc2)C1 (configuration not stated)
inactive: DIV14 | DIV17 | DIV30 | Dd2 | ECU | FAB9 | GB4 | HB3 | ICS | JCK | N140 | P93_24 | P94_40 | PAD | PC15 | PC26 | PC49 | SC27B | TAB109 | TAB113

Oc1cc(Cl)ccc1Oc1ccc(Cl)cc1Cl
active: DIV14 3.01 µM | DIV17 6.01 µM | DIV30 6.75 µM | Dd2 11.2 µM | ECU 6.31 µM | FAB9 11.2 µM | GB4 4.78 µM | HB3 8.91 µM | ICS 1.58 µM | JCK 11.2 µM | N140 3.16 µM | P93_24 6.31 µM | P94_40 4.47 µM | PAD 5.01 µM | PC15 7.08 µM | PC26 7.57 µM | PC49 12.6 µM | SC27B 4.47 µM | TAB109 10 µM | TAB113 4.47 µM

CN1CCN(C(=O)O[C@H]2c3nccnc3C(=O)N2c2ccc(Cl)cn2)CC1
inactive: DIV14 | DIV17 | DIV30 | Dd2 | ECU | FAB9 | GB4 | HB3 | ICS | JCK | N140 | P93_24 | P94_40 | PAD | PC15 | PC26 | SC27B | TAB109 | TAB113

Cc1ncc(CNC(=O)N(CCCl)N=O)c(N)n1
inactive: DIV14 | DIV17 | DIV30 | Dd2 | ECU | FAB9 | GB4 | HB3 | ICS | JCK | N140 | P93_24 | P94_40 | PAD | PC15 | PC26 | PC49 | SC27B | TAB109 | TAB113
